From PMC4336329 (PLoS ONE, 2015)
Screen size: about 310,000 compounds; about 14,000 (4.5%) showed an effect of 50% or more. Effects have a minus sign here. Many of the other results were omitted from the sample, so strong results are more common in it than they were.

Each compound was assayed against human ether-à-go-go-related gene (hERG) potassium channel (human, UniProt Q12809) (assay: primary screen, population patch clamp on CHO cells stably expressing hERG; higher = less effect of the substance).
Chain of human ether-à-go-go-related gene (hERG) potassium channel (Q12809 whole entry, looked up): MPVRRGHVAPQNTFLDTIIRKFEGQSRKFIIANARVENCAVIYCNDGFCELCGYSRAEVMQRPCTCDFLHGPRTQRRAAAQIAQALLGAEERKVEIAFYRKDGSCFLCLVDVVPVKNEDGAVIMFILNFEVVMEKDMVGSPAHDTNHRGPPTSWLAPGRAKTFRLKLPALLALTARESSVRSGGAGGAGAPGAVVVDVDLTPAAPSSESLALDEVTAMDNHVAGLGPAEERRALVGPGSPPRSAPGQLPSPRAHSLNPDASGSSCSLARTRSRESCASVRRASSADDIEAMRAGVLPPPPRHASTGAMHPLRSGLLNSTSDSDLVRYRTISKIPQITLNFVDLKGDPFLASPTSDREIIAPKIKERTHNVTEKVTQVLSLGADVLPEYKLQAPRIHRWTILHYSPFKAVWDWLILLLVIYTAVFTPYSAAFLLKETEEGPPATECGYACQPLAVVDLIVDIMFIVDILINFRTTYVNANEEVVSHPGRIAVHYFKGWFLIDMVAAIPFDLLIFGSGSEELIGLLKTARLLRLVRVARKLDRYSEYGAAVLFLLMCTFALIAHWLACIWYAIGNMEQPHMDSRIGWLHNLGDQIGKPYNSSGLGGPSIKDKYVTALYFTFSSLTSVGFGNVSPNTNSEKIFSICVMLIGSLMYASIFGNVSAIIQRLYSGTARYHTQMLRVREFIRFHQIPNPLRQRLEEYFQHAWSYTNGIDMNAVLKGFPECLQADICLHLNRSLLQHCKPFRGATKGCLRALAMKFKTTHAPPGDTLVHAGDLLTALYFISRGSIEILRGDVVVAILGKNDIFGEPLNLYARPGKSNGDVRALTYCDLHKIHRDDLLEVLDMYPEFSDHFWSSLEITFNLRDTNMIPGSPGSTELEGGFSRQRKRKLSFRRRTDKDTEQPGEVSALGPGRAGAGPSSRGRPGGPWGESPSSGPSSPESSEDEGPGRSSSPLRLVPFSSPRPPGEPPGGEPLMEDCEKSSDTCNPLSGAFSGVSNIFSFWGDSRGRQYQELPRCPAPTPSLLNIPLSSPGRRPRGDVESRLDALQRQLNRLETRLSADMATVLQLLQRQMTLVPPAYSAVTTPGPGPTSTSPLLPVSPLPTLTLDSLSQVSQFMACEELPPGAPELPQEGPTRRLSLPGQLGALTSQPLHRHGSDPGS
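Note: peak tail current of the secondary pulse compared with the same well before compound.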

Compared with `CN(C)S(=O)(=O)N1CCC(Oc2ccc(C(=O)N3CCCCCCC3)cc2)CC1`, `O=C(COc1ccc(S(=O)(=O)N2CCCCC2)cc1)N1CCOCC1` is lower in “hERG current change (%, negative = inhibition) at 10uM” value: 10.9% for the first, 3.54% for the second.

Compared with `CCOc1ccccc1N1CCN(C(=O)NCc2ccc(Cl)cc2)CC1`, `CN1CCN(Cc2ccc(-c3ccc(Cl)cc3)o2)CC1` is lower in “hERG current change (%, negative = inhibition) at 10uM” value: -14.6% for the first, -31.7% for the second.

Compared with `COc1ccccc1N1CCN(CCCCN2C(=O)C3CCCCN3C2=O)CC1` (stereo not drawn), `COc1ccccc1N1CCN(CCN2C(=O)C3CCCCN3C2=O)CC1` (stereo not drawn) is higher in “hERG current change (%, negative = inhibition) at 10uM” value: -12.8% for the first, 4.39% for the second.

First: Cc1ccccc1N1CCN(CCCCN2C(=O)C3CCCN3C2=O)CC1.Cl.O (stereo not drawn)
Second: Cc1ccccc1N1CCN(CCCN2C(=O)C3CCCCN3C2=O)CC1 (stereo not drawn)
The “hERG current change (%, negative = inhibition) at 10uM” value of the first is lower: -65.4% for the first, -9.54% for the second.

First: COc1ccccc1N1CCN(CCN2C(=O)C3CCCN3C2=O)CC1 (stereo not drawn)
Second: CCCCOc1ccccc1N1CCN(CCCN2C(=O)C3CCCN3C2=O)CC1.Cl (stereo not drawn)
The “hERG current change (%, negative = inhibition) at 10uM” value of the first is higher: 12% for the first, -56.7% for the second.

Going from `CCCNC(=O)c1ccccc1N1CCN(CCCCN2C(=O)C3CCCCN3C2=O)CC1.Cl.O` (stereo not drawn) to `Cl.O.O=C1C2CCCCN2C(=O)N1CCCCN1CCN(c2ccccc2Oc2ccccc2)CC1` (stereo not drawn), the “hERG current change (%, negative = inhibition) at 10uM” value falls from -33.5% to -55.7%.

Compared with `Cc1ccc(N2CCN(CCCCN3C(=O)C4CCCN4C3=O)CC2)cc1.Cl` (stereo not drawn), `Cc1ccc(N2C(=O)CC(=O)NC2=O)cc1` is higher in “hERG current change (%, negative = inhibition) at 10uM” value: -23.9% for the first, -16.9% for the second.

Compared with `O=C(Nc1ccccc1)OC1C2CCC1C(N1CCCCC1)CC2` (stereo not drawn), `CC(=O)N/C(=C/c1ccccc1)C(=O)N1CCCCC1` is higher in “hERG current change (%, negative = inhibition) at 10uM” value: -37.5% for the first, 10.3% for the second.

Compared with `O=C(Nc1ccc(OCc2ccccc2Cl)cc1)c1cccnc1`, `COc1ccc(CC(=O)Nc2ccc(-c3nnc(-c4ccc(C)cc4)o3)cc2)cc1` is higher in “hERG current change (%, negative = inhibition) at 10uM” value: 1.02% for the first, 19.1% for the second.

Compared with `Cc1ccc(C(=O)N2CCCC(Nc3ccc(F)cc3)C2)cc1C` (stereo not drawn), `Cc1ccc(S(=O)(=O)Nc2ccc3c(c2)nc(CN2CCCC2)n3C)cc1` is lower in “hERG current change (%, negative = inhibition) at 10uM” value: 0.463% for the first, -46.5% for the second.

Going from `Cc1ccc(-c2ccc(=O)n(CC(=O)NCc3ccco3)n2)cc1` to `Cl.Clc1ccc(-c2ccc(CNCc3ccccn3)o2)cc1`, the “hERG current change (%, negative = inhibition) at 10uM” value falls from -10% to -52.4%.

Going from `O=C1C2C3c4ccccc4C(c4ccccc43)C2C(=O)N1Cc1ccco1` (stereo not drawn) to `CCOc1ccc(-c2nnc(-c3ccccc3)n2-c2ccccc2)cc1`, the “hERG current change (%, negative = inhibition) at 10uM” value falls from 5.12% to -18.8%.

Compared with `Cn1c(=O)n(C)c2cc(S(=O)(=O)O)ccc21`, `COc1ccc(NC(=O)CCNS(=O)(=O)c2ccc3c(c2)c(=O)n(C)c(=O)n3C)cc1` is lower in “hERG current change (%, negative = inhibition) at 10uM” value: 4.49% for the first, -2.03% for the second.

First: Cc1ccc(S(=O)(=O)NCC(=O)Nc2ccc3c(c2)OCO3)cc1
Second: O=C(COC(=O)C1CC(=O)N(Cc2ccccc2)C1)Nc1ccc2c(c1)OCO2 (stereo not drawn)
The “hERG current change (%, negative = inhibition) at 10uM” value of the first is higher: 8.87% for the first, 5.98% for the second.

Compared with `COc1cccc2sc(N(CCCN(C)C)C(=O)c3ccc(S(=O)(=O)N4CCc5ccccc5C4)cc3)nc12.Cl`, `CCN(CC)CCN(C(=O)c1ccc(C(=O)c2ccccc2)cc1)c1nc2c(OC)cccc2s1.Cl` is lower in “hERG current change (%, negative = inhibition) at 10uM” value: 3.58% for the first, -68% for the second.

First: CCN(CC)CCN(C(=O)c1ccc(S(=O)(=O)N(C)C2CCCCC2)cc1)c1nc2c(C)cccc2s1.Cl
Second: CCN(CC)CCN(C(=O)c1ccc([N+](=O)[O-])cc1)c1nc2c(OC)cccc2s1.Cl
The “hERG current change (%, negative = inhibition) at 10uM” value of the first is higher: -13.9% for the first, -73.2% for the second.

Going from `CCN(CC)CCN(C(=O)c1ccc(C(=O)c2ccccc2)cc1)c1nc2ccc(OC)cc2s1.Cl` to `COC(=O)c1ccc(/C=C/c2c(-c3ccc(OC)cc3)oc3ccccc23)cc1`, the “hERG current change (%, negative = inhibition) at 10uM” value rises from -45.9% to 7.39%.

First: CN1C(=O)/C(=C/c2ccccc2OCc2cccc(F)c2)N(C)C1=S
Second: Cc1cc(Oc2ccc(=O)n(C)n2)nc(SCc2ccccc2)n1
The “hERG current change (%, negative = inhibition) at 10uM” value of the first is lower: 6.02% for the first, 25.7% for the second.

First: Cc1nc2ccc(Cl)cc2c(=O)n1-c1ccccc1Cl
Second: O=S(=O)(Nc1ccccc1N1CCOCC1)c1ccc(F)c(Cl)c1
The “hERG current change (%, negative = inhibition) at 10uM” value of the first is higher: 5.06% for the first, -18.6% for the second.

Going from `Cl.Clc1ccc(CNCC2CCCO2)c(Cl)c1` (stereo not drawn) to `Cl.Clc1ccc(-c2ccc(CNCC3CCCO3)o2)cc1` (stereo not drawn), the “hERG current change (%, negative = inhibition) at 10uM” value falls from -2.74% to -62.4%.

Compared with `Cc1ccc(CNCC2CCCO2)o1` (stereo not drawn), `O=C(NCc1ccco1)c1noc2c1CCCC2` is lower in “hERG current change (%, negative = inhibition) at 10uM” value: 7.37% for the first, -3.59% for the second.

First: OCCc1ccc(-c2ccc(Cl)cc2)o1
Second: CCN(CC)CCNCc1ccc(-c2ccc(Cl)cc2)o1.Cl
The “hERG current change (%, negative = inhibition) at 10uM” value of the first is higher: 7.65% for the first, -72.8% for the second.

Compared with `Cl.Clc1cccc(-c2ccc(CNCc3ccccn3)o2)c1`, `Cl.Fc1ccc(-c2ccc(CNCc3ccccn3)o2)cc1Cl` is lower in “hERG current change (%, negative = inhibition) at 10uM” value: -16.2% for the first, -34.9% for the second.

Going from `CCCn1c(SCC(=O)NC2CC2)nnc1-c1ccccn1` to `CCCn1c(O)c(N=NC(=O)c2cccnc2)c2cc(Br)ccc21`, the “hERG current change (%, negative = inhibition) at 10uM” value falls from -2.29% to -3.7%.

First: COc1ccccc1NC(=O)c1sc2nc(Cc3ccccc3)cc(C(F)(F)F)c2c1N
Second: Cc1ccccc1C(NC(N)=O)c1ccccc1 (stereo not drawn)
The “hERG current change (%, negative = inhibition) at 10uM” value of the first is lower: -7.85% for the first, 0.289% for the second.

Compared with `COc1ccccc1CC(=O)N1CCOCC1`, `CC(=O)N/C(=C\c1ccccc1)C(=O)N1CCOCC1` is lower in “hERG current change (%, negative = inhibition) at 10uM” value: 21% for the first, 20.1% for the second.

Going from `COc1ccccc1-n1cnnc1SC1CCOC1=O` (stereo not drawn) to `CSc1nc2nc3c(c(=O)n2[nH]1)CN(Cc1ccccc1)CC3`, the “hERG current change (%, negative = inhibition) at 10uM” value falls from 4.66% to -20.5%.

First: S=C(CN1CCCC1=S)N1CCOCC1
Second: O=C(/C=C/c1ccccc1)N/C(=C/c1ccccc1)C(=O)N1CCOCC1
The “hERG current change (%, negative = inhibition) at 10uM” value of the first is higher: 17.3% for the first, -58.8% for the second.

First: CCOCCOC(=O)c1ccc(-n2cnc(C)n2)nc1
Second: CCOC(=O)C1(O)CC(C)=NN1C(=O)c1cccc(Br)c1 (stereo not drawn)
The “hERG current change (%, negative = inhibition) at 10uM” value of the first is lower: 16.3% for the first, 25.9% for the second.

First: Cc1cccc(C)c1NC(=O)C(NC=O)c1ccccc1Cl (stereo not drawn)
Second: O=C(N/C(=C\c1ccccc1)C(=O)N1CCOCC1)c1ccccc1Cl
The “hERG current change (%, negative = inhibition) at 10uM” value of the first is higher: 0.855% for the first, 0.479% for the second.

Compared with `CC1Cc2ccccc2N1c1ncnc2nc[nH]c12` (stereo not drawn), `CCOc1ccc(-n2c(-c3ccccc3)c[nH]c2=S)cc1` is higher in “hERG current change (%, negative = inhibition) at 10uM” value: -6.58% for the first, 20.6% for the second.

Compared with `CCc1ccc2c(c1)C(C)=CC(C)(C)N2`, `CC1=CC(C)(C)Nc2ccc(C)cc21` is lower in “hERG current change (%, negative = inhibition) at 10uM” value: 17% for the first, -58.1% for the second.

Going from `CC1=CC(C)(C)Nc2ccc(Cc3ccc4c(c3)C(C)=CC(C)(C)N4)cc21` to `CSc1nc2ccc(NS(=O)(=O)c3ccc(CNC(C)=O)cc3)cc2s1`, the “hERG current change (%, negative = inhibition) at 10uM” value falls from 13.9% to -0.24%.

First: Cn1c(-c2ccccc2)c[n+]2c1CCCCC2.[Br-]
Second: CCOc1ccc(-n2c(-c3ccccc3)c[n+]3c2CCCCC3)cc1.[Br-]
The “hERG current change (%, negative = inhibition) at 10uM” value of the first is higher: -0.399% for the first, -67% for the second.

First: CCOc1ccc(-n2c(-c3ccccc3)c[n+]3c2CCC3)cc1.[Br-]
Second: CCOc1ccc(-c2c[n+]3c(n2-c2ccccc2)CCCCC3)cc1.[Br-]
The “hERG current change (%, negative = inhibition) at 10uM” value of the first is higher: -54% for the first, -64.7% for the second.

Going from `COc1ccc(-c2c[n+]3c(n2-c2ccccc2)CCCCC3)cc1.[Br-]` to `FC(F)Oc1ccc(-c2c[n+]3c(n2-c2ccccc2)CCCCC3)cc1`, the “hERG current change (%, negative = inhibition) at 10uM” value falls from -18.6% to -70.3%.

First: CN(C)C(CNC(=O)c1cccs1)c1cccnc1 (stereo not drawn)
Second: CCn1c(O)c(N=NC(=O)c2cccnc2)c2cc(Br)ccc21
The “hERG current change (%, negative = inhibition) at 10uM” value of the first is higher: 18.7% for the first, -2.17% for the second.

First: CCOC(=O)c1cc2oc(C)cc2n1CC(=O)OC1CCCCC1
Second: CCOc1ccc(C(=O)NCCN2CCCCC2)c(OCC)c1
The “hERG current change (%, negative = inhibition) at 10uM” value of the first is higher: -5.5% for the first, -23.1% for the second.

First: NNC(=O)c1ccc(Cl)cc1
Second: NNC(=O)Cn1nc(Cc2ccccc2)n(N)c1=O
The “hERG current change (%, negative = inhibition) at 10uM” value of the first is lower: 2.74% for the first, 8.22% for the second.

First: C=CCN1N=C(/C=C/c2ccc(OC)cc2)CCC1=O
Second: COc1ccc(/C=C(/NC(=O)/C=C/c2ccccc2)C(=O)O)cc1
The “hERG current change (%, negative = inhibition) at 10uM” value of the first is lower: 6.48% for the first, 24.9% for the second.

Going from `C/C=C(\C)c1nnc(NC(=O)OCC)s1` to `CC/C(=N\O)c1ccc(OC)c(OC)c1`, the “hERG current change (%, negative = inhibition) at 10uM” value rises from 8.46% to 21.1%.

First: Cc1c(NC=C(C#N)C#N)c(=O)n(-c2ccccc2)n1C
Second: COc1ccc(/C=C(/NC(=O)/C=C/c2ccccc2)C(=O)N2CCOCC2)cc1
The “hERG current change (%, negative = inhibition) at 10uM” value of the first is higher: 35.5% for the first, -71.2% for the second.

First: COc1ccc(C(=O)N/C(=C\c2ccccc2)C(=O)N2CCOCC2)cc1
Second: O=C(N/C(=C/c1ccccc1)C(=O)N1CCCCCC1)c1ccccc1
The “hERG current change (%, negative = inhibition) at 10uM” value of the first is higher: -8.27% for the first, -12.4% for the second.

Compared with `O=C(/C=C/c1ccccc1)N/C(=C/c1ccccc1)C(=O)N1CCCCC1`, `Cn1c(CN2CCCC2)nc2cc(NS(=O)(=O)c3ccccc3)ccc21` is higher in “hERG current change (%, negative = inhibition) at 10uM” value: -58.7% for the first, 1.49% for the second.

Going from `CCCCn1c(O)c(N=NC(=O)c2ccncc2)c2cc(Br)ccc21` to `CCOc1ccc(C(CC(=O)O)NS(=O)(=O)c2ccc(C)cc2)cc1OC` (stereo not drawn), the “hERG current change (%, negative = inhibition) at 10uM” value rises from -68.1% to 10.3%.

First: COc1ccc(-c2n[nH]c(=S)n2C2CCCCC2)cc1
Second: Cn1c(CN2CCCCC2)nc2cc(NS(=O)(=O)c3ccc(Cl)cc3)ccc21
The “hERG current change (%, negative = inhibition) at 10uM” value of the first is higher: 20.2% for the first, -62.5% for the second.

`Cn1c(CN2CCCC2)nc2cc(NS(=O)(=O)c3ccc(Cl)cc3)ccc21` was tested, and the “hERG current change (%, negative = inhibition) at 10uM” value was -61.7%.
